In all, about 290,000 compounds went through this assay and about 3,000 (1%) were called active. Shown is part of a subset that was picked to be rich in actives. A number with no mark means an inactive call. No stated cut-off is given here; in the data, active means inhibition mostly above about 36% (no sharp cut-off); inactive means mostly below about 34%.

This experiment is described as follows: inhibition of NOD1-driven NF-kB reporter – cell-based, luminescence, uHTS, primary screen (AID 1578).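 Further: HEK-293T reporter cells stimulated with the NOD1 agonist gamma-tri-DAP.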 The following applies: NOD1-driven NF-kB luciferase reporter cells, at 4 µM, hits give high values. In general terms: A reporter such as luciferase makes a cellular process visible.
The inhibition is the drop in the measured response relative to a control, in per cent. As for `O=C1COc2ccc(C(=O)COC(=O)CCc3ccc(S(=O)(=O)N4CCOCC4)cc3)cc2N1`, the inhibition is 1.2%.
The figure for `CCCCN(CC)S(=O)(=O)c1ccc2c(c1)n(C)c(=O)c(=O)n2C` is -6%; for `Clc1ccc(-c2cnn3c(-c4ccncc4)ccnc23)cc1` it is 52% (active); for `O=C(CCc1nnc(CCC2CCCCC2)o1)NCCc1ccccn1` it is -21.2%.
Turning to `O=C(C1=NNCC1c1ccccc1)C1CO1` (stereo not given), the inhibition was -5.4%.
On to `CCOC(=O)c1nn(-c2ccccc2)c2nnc(Cc3ccccc3)c(=O)n12`, for which the inhibition is 45.2%.
The result for `COc1ccc(-c2csc(/C(C#N)=C\c3ccc(O)c([N+](=O)[O-])c3)n2)cc1OC` reads 78.3% (active).
As for `Cc1ccc2occ(/C=N/NC(=O)c3ccccc3C)c(=O)c2c1`, the inhibition is 49% (active).
The figure for `Cc1ccc(N=Nc2[nH]c3ccccc3c2O)cc1` is -16%; for `Cc1cc(N2CCC(C(N)=O)CC2)nc(-c2ccccc2)n1` it is 2%.
For the compound `C=CCN(c1ccccc1)S(=O)(=O)c1ccc(Cl)c(C(=O)OCC(=O)N(C)C2CCS(=O)(=O)C2)c1` (stereo not given), the inhibition is -31.4%.
On to `COC(=O)c1cn(CCOc2ccccc2)c2ccccc12`, for which the inhibition was -11.9%.
The figure for `CCOC(=O)N1CCC(N(CCN(C)C)C(=S)Nc2cccc(Cl)c2)CC1` is 0.8%; for `O=C1N2c3ccccc3CCc3cccc(c32)C1(O)C(F)(F)F` (stereo not given) it is -26.6%; for `N#C/C(=C\N1CCN(Cc2ccc3c(c2)OCO3)CC1)c1nc2ccccc2s1` it is 24.5%.
The figure for `COc1ccccc1NS(=O)(=O)c1cc(NC(=O)c2cc3ccccc3oc2=O)ccc1C` is 42.3%; for `COc1ccc(OC)c(NC(=O)C2CCN(c3ncccn3)CC2)c1` it is -1.7%.
The figure for `CN(C)CCN(C(=O)c1cccc2ccccc12)c1nc2cc3c(cc2s1)OCO3` is 17.7%.
Turning to `COc1ccc(CCN2CC(C(=O)NC3CCCCC3)CC2=O)cc1OC` (stereo not given), the inhibition is -2%.
The figure for `CCOC(=O)c1ccccc1NC(=O)c1cn(-c2ccc(OC)cc2)c(=O)c2ccccc12` is 73.4% (active); for `O=C(Nc1ccc(C(=O)O)cc1)Nc1cccc([N+](=O)[O-])c1` it is -12.4%.
The result for `OCCN1CCN(c2cc(C(F)(F)F)nc3ccccc23)CC1` reads -6.8%; that for `O=S(=O)(NC1CCCCC1)c1ccc(Br)s1`, -13.1%.
As for `CCOC(=O)C1CCN(Cc2cc(C(C)C)c(O)c(C(C)C)c2)CC1`, the inhibition was -13.9%.
The result for `COc1ccc(/C=N\NC(=O)c2ccccc2F)cc1COc1ccc(F)cc1F` reads 31.2%; that for `CSc1ccc(OC2CCCCC2NS(=O)(=O)c2ccc(Cl)cc2)cc1` (stereo not given), 8.3%; that for `O=C(Nc1ccc(Cc2ccncc2)cc1)c1ccc(S(=O)(=O)N2CCOCC2)cc1`, 31.5%.
The result for `CC(=O)Nc1cccc(Cn2cccn2)c1` reads 11.3%; that for `Cc1ccc(Oc2cnc3ccccc3n2)cc1`, 18.8%; that for `Cc1ccccc1C(=O)OCc1cnc(Cl)s1`, -8.8%.
The figure for `NNC(=O)c1csc(Cc2c(Cl)sc3ccc(Cl)cc23)n1` is 11.9%.
Consider `CC1=NNC(=O)/C1=C\c1cn(-c2ccccc2)nc1-c1ccccc1`, for which the inhibition was 64.7% (active).
Consider `COC(=O)c1c(-c2ccccc2)csc1NC1=NS(=O)(=O)c2ccccc21`, for which the inhibition was 82.4% (active).
The result for `O=C(N/N=C/c1ccc2c(c1)OCO2)c1ccc2c(c1)OCO2` reads -42.6%; that for `CC(=O)Nc1ccc(NC(=O)CSc2nnc(NC(=O)C3CC3)s2)cc1`, -6.1%.
The result for `CCSC(=S)c1c(C)[nH]n(-c2ccccc2)c1=O` reads 1.7%.
As to `O=C(/C=C/c1cccc([N+](=O)[O-])c1)Nc1ccccc1N1CCOCC1`, the inhibition was -27.5%.
The result for `Cc1cc(N=CC2=C(O)CC(C)(C)CC2=O)no1` reads 13.1%; that for `CCCC(=O)c1ccc2c(c1)OCCO2`, 1.3%.
`CC(=O)Oc1cc(OC(C)=O)c2c(C)cc(=O)oc2c1`: the inhibition was 13.6%.
The figure for `CC(C)(C)C(=O)NC1(C(F)(F)F)NC(=O)N(c2ccccc2F)C1=O` (stereo not given) is 2.6%; for `Cc1cccc(-c2oc3ccccc3c2C#CCCO)c1` it is -12.5%.
Consider `Cc1ccc(S(=O)(=O)N2CCOCC2)cc1C(=O)Nc1c(C)n(C)n(-c2ccccc2)c1=O`, for which the inhibition was -23.2%.
The result for `CNC(=S)N/N=C/c1cc(C)ccc1C` reads -38.3%; that for `CN(C)C(CNc1ncccn1)c1ccccc1` (stereo not given), -14.6%.
For `CCn1c(SCC(=O)NC2CCCCC2)nnc1-c1ccccn1`, the inhibition is 2.9%.
The figure for `COc1cc(NC(=S)NCCCN2CCOCC2)c(OC)cc1NC(=O)c1ccco1` is -24.2%; for `Cc1ccc(SCc2cc(=O)[nH]c(/N=C(\N)Nc3cccc4ccccc34)n2)cc1` it is -11.6%.
As for `O=C(CCC1CCCCC1)Nc1nnc(C(F)(F)F)s1`, the inhibition was 77.4% (active).
The result for `COc1ccc(CN(C)S(=O)(=O)c2nnc(NC(=O)c3cccc(F)c3)s2)cc1OC` reads 4.4%; that for `CC1CCCN(c2ccc3nc4ccccc4c(=O)n3n2)C1` (stereo not given), 28.3%.
In the case of `N/N=c1\sc2ccccc2n1-c1ccccc1`, the inhibition was 2.6%.
With `COc1cccc(NC(=O)C2CC(=O)N(C)C(=Nc3cccc(F)c3)S2)c1` (stereo not given), the inhibition was 13.8%.
Consider `O=C(N/N=C/c1cccc(OC(=O)c2cccc(Br)c2)c1)c1ccncc1`, for which the inhibition is -35%.
The result for `CC(C)(C)c1cc(CCC(=O)NCCc2ccccn2)cc(C(C)(C)C)c1O` reads -9.5%.
The result for `CCn1c(CC(=O)Nc2ccc(OC)cc2)nnc1SCC(=O)N1CCOCC1` reads -21.2%; that for `COC(=O)[C@H](Cc1ccccc1)NC(=O)NCCc1ccc(OC)cc1`, -0.3%; that for `Cc1cc(S(=O)(=O)Nc2ccc3cn[nH]c3c2)c(C)cc1Cl`, -20.3%.
The figure for `COC(=O)c1ccc(NC(=O)CCN2C(=O)CSC2=O)cc1` is -44.1%.
As to `Cc1ccc(N(CC(=O)Nc2ccc3c(c2)OCCO3)S(C)(=O)=O)cc1`, the inhibition is -32.2%.
The result for `COc1ccc(C(=O)C/C(=C\C(=O)c2ccc(C)cc2)c2ccccc2)cc1` reads 71.2% (active); that for `CC1(C)Cc2c(sc3[nH]c(=S)n(Cc4ccccc4)c(=O)c23)CO1`, -3.1%; that for `CCOC(=O)N1CCN(C/C(C)=C/c2ccccc2)CC1`, -12%.
Regarding `Cc1[nH]oc(=O)c1N=Nc1c(Cl)cccc1Cl`, the inhibition was -17%.
As to `COc1ccc(Nc2nccc(-c3cccc(N)c3)n2)cc1`, the inhibition was 6.7%.
The figure for `CCN(Cc1ccncc1)Cc1nc(CC2CC2)no1` is -8.9%.
`O=[N+]([O-])/C=C/c1ccc2c(ccn2Cc2ccccc2)c1`: the inhibition is -4.4%.
The result for `CC1C(=NO)C(C)C(c2ccc(N(C)C)cc2)NC1c1ccc(N(C)C)cc1` (stereo not given) reads 4%; that for `Cc1nc2sc(C(=O)c3ccccc3)c(N)c2c(C)c1C`, 27.9%.
On to `Cc1csc2c(N3CCN(C(=O)Nc4ccccc4)CC3)ncnc12`, for which the inhibition is 7.4%.
The figure for `Cc1cc(C)c2nc(C(F)(F)F)c(C#N)c(N)c2c1` is 76.9% (active); for `COc1cc(-c2c(-c3cc(OC)c(OC)c(OC)c3)noc2C)ccc1F` it is -21.2%; for `CC(=O)N1[C@H](Cc2ccccc2)C=C[C@]1(C)C(=O)NCc1ccccn1` it is -2.7%.
The figure for `Cc1ccc2c(c1)Oc1ccc(NC(=O)CCCl)cc1C(=O)N2` is 0.2%.
For the compound `Cc1nsc(Nc2ccccc2)c1C#N`, the inhibition is 16.5%.
The figure for `Cc1[nH]c2ccccc2c1C(=O)CSC(=S)N1CCOCC1` is 3.9%; for `CC(=O)Nc1ccc(S(=O)(=O)NCc2ccc(C)cc2)cc1` it is 2.4%; for `CCN1CCN(Cc2ccc(NC(=O)c3cc(NC(=O)C(=O)c4c[nH]c5ccccc45)cc(OC)c3)cc2C(F)(F)F)CC1` it is -3.5%.
The result for `CC(=O)Nc1ccc(NC(C)=C(C#N)C#N)cc1` reads -12.5%; that for `Cc1ccsc1C(=O)NNC(=O)C1CC=CCC1C(=O)O` (stereo not given), -25.2%; that for `O=C(O)CSc1nnc(-c2ccc(Cl)cc2Cl)n1-c1ccc(Br)cc1`, 14.7%.
With `Cc1ccc(NS(=O)(=O)c2ccc(-c3cnc(C4CC4)o3)cc2)cc1`, the inhibition was 37.3%.
The result for `CC(C)(C)c1nnc(N/N=C/c2cc(Br)ccc2O)n(N)c1=O` reads 68.7% (active); that for `Cc1ccc(S(=O)(=O)NNC(=O)c2ccc(O)cc2)cc1`, -14.1%; that for `Cc1[nH]n(-c2ccccc2)c(=O)c1-c1ccc(Cl)cc1`, -30.5%.
The figure for `NC(=O)Nc1ccc(C(=O)OCC(=O)N(Cc2ccccc2)C2CCS(=O)(=O)C2)cc1` (stereo not given) is -20.7%; for `S=c1sc2c(Cl)ncnc2n1-c1ccccc1` it is 69.8% (active); for `CCOC(=O)/C(C#N)=C\c1cccnc1` it is -19.2%.
On to `Oc1ccc(Br)cc1-c1cc(-c2ccccc2)n[nH]1`, for which the inhibition is -13.2%.
The figure for `O=C(NCc1nnc(SCC(=O)N2CCCC2)o1)c1ccccc1` is -0.1%; for `CN1CCN(c2ccccc2NC(=S)NC(=O)c2cc3ccccc3o2)CC1` it is 5.8%; for `O=C(CCCSc1ccc(Cl)cc1)Nc1ccccc1O` it is 59.4% (active).
The figure for `CC(NS(=O)(=O)c1ccc2[nH]c(=O)c(=O)[nH]c2c1)C(=O)O` (stereo not given) is -25.3%; for `COc1cc(/C=C2/SC(=S)NC2=O)ccc1OS(=O)(=O)c1ccc(C)cc1` it is 93.4% (active); for `Cc1nc2ccc(NS(=O)(=O)c3ccc(F)cc3)cc2s1` it is 7.8%.
Regarding `COc1ccc(C2/C(=C(/O)c3ccc(C)cc3)C(=O)C(=O)N2C)c(OC)c1` (stereo not given), the inhibition was -29.5%.
The figure for `Cc1ccc(C(C)NC(=S)NCc2ccc(F)cc2)c(C)c1` (stereo not given) is 29.2%; for `O=C(O)c1cccc(Nc2c3ccccc3nc3ccccc23)c1` it is -9%.
Regarding `Cc1ccc(CC2C(=O)N(c3cc(Cl)ccn3)C(=O)C2C)cc1` (stereo not given), the inhibition was -9.5%.
The result for `COc1ccc(-n2c(=O)c(CCC(=O)N(C)Cc3ccccc3C)nc3ccccc32)cc1` reads -8.4%.

(Values after PubChem BioAssay AID1578 (Sanford-Burnham Center for Chemical Genomics, 2009).)
